# Inconclusive results are not listed. The source made the active and inactive calls. How the source made its calls, unless noted: active means hit-call score of the fitted dose curve at least 0.9, where 1 is the maximum; inactive means score below 0.9.
# Columns and labels:
# [1] = biological target: Oxysterols receptor LXR-beta (Homo sapiens) (UniProt P55055); assay: ATG_LXRb_TRANS: Attagene TRANS-FACTORIAL HepG2 Assay for human Liver X Receptor beta (LXRb) (AID 2282981; active means hit-call score of the fitted dose curve at least 0.9, where 1 is the maximum); conditions: HepG2 Attagene TRANS GAL4-LXRb reporter, mRNA
# Outline: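 Measures induction of a Gal4-driven reporter transcript in HepG2 cells expressing an exogenous LXRb-Gal4 fusion. Cells are exposed to compound for 24 h before RNA isolation and RT-PCR with capillary electrophoresis detection.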
# [2] = biological target: Hepatocyte nuclear factor 4-alpha (Homo sapiens) (UniProt P41235); assay: ATG_HNF4a_TRANS: Attagene TRANS-FACTORIAL HepG2 Assay for human Hepatocyte Nuclear Factor 4 alpha (HNF4a) (AID 2282982; active means hit-call score of the fitted dose curve at least 0.9, where 1 is the maximum); conditions: HepG2 HNF4a transactivation reporter, mRNA readout
# Outline: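 In this trans-factorial format, a chimeric HNF4a-GAL4 fusion drives a GAL4-UAS reporter in transfected HepG2 liver cells. After 24 h treatment, reporter mRNA induction is measured by RT-PCR with capillary electrophoresis, relative to DMSO.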
# [3] = ATG_M_06_TRANS: Attagene TRANS-FACTORIAL HepG2 Assay for M06 Transcription Factor (Internal Marker) (AID 2282983; active means hit-call score of the fitted dose curve at least 0.9, where 1 is the maximum); conditions: HepG2 Attagene TRANS M06 internal marker reporter
# Outline: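 Multi-reporter-transfected HepG2, 24 h treatment; reporter transcripts quantified via RT-PCR, primer-extension labelling and CE. DMSO-normalized gain-of-signal fit.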
# [4] = biological target: Transcriptional activator Myb (Homo sapiens) (UniProt P10242); assay: ATG_Myb_CIS: Attagene CIS-FACTORIAL HepG2 Assay for human Myeloblastosis (Myb) Proto-Oncogene Transcription Factor (AID 2282986); conditions: HepG2 Attagene CIS-FACTORIAL Myb reporter transcription; actives raise or lower the signal
# Outline: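 HepG2 cells were transiently transfected with cis-regulated multiple reporter transcription units reflecting endogenous Myb activity, then exposed to compound for 24 hours. Reporter mRNA was measured by RT-PCR with capillary electrophoresis; bidirectional fitting versus DMSO baseline.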
# [5] = biological target: Nuclear respiratory factor 1 (Homo sapiens) (UniProt Q16656); assay: ATG_NRF1_CIS: Attagene CIS-FACTORIAL HepG2 Assay for human Nuclear Respiratory Factor 1 (NRF1) Orphan Gene (AID 2282987); conditions: HepG2 NRF1 cis-element reporter, Attagene multiplex; actives raise or lower the signal
# Outline: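 HepG2 cells transiently transfected with multiple reporter transcription units under cis-regulatory promoter control, so endogenous transcription-factor activity is read. After 24 h compound exposure, reporter mRNA quantified by RT-PCR, fluorescent labelling, HpaI digestion and capillary electrophoresis; bidirectional fitting versus DMSO.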
# [6] = ATG_NFI_CIS: Attagene CIS-FACTORIAL HepG2 Assay for human Nuclear Factor I (NFI) (AID 2282989); conditions: HepG2 cis-regulatory reporter, NFI response element transcription; actives raise or lower the signal
# Outline: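 Endogenous TF activity in HepG2 cells transiently transfected with cis-element-driven multiplexed reporter units, read 24 h after dosing. Reporter mRNA quantified by RT-PCR, 6-FAM labelling, HpaI digestion and capillary electrophoresis; bidirectional fit versus DMSO.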
# [7] = biological target: Myc proto-oncogene protein (Homo sapiens) (UniProt P01106); assay: ATG_Myc_CIS: Attagene CIS-FACTORIAL HepG2 Assay for human Myelocytomatosis (Myc) Proto-Oncogene Transcription Factor (AID 2282990); conditions: HepG2, Attagene cis-reporter transcription factor activity; actives raise or lower the signal
# Outline: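 Multiplexed cis-reporter transcription in HepG2 cells after 24 h chemical treatment. Reporter mRNA measured by RT-PCR and capillary electrophoresis fluorescence; activity fitted bidirectionally against DMSO control.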
# [8] = ATG_NF_kB_CIS: Attagene CIS-FACTORIAL HepG2 Assay for human Nuclear Factor Kappa B (NF-kB) (AID 2282991); conditions: HepG2 Attagene cis-factorial NF-kB reporter mRNA; actives raise or lower the signal
# Outline: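 HepG2 cells transiently transfected with multiplexed cis-element reporter units measuring endogenous transcription factor activity; reporter mRNA read 24 h after dosing by RT-PCR, fluorescent labelling, HpaI digestion and capillary electrophoresis. Bidirectional fit against DMSO baseline.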
# [9] = ATG_NRF2_ARE_CIS: Attagene CIS-FACTORIAL HepG2 Assay for human Nuclear Factor Erythroid 2 Related Factor 2 (NFR2) response to Antioxidant Response Elements (ARE) (AID 2282992); conditions: HepG2 Attagene ARE/NRF2 reporter, transcription factor activity; actives raise or lower the signal
# Outline: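 Endogenous transcription factor activity read out as reporter transcript levels (RT-PCR plus capillary electrophoresis, fluorescence) in transiently transfected HepG2 cells. Measured at 24 h after dosing; gain or loss of signal fitted versus DMSO.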
# [10] = ATG_Oct_MLP_CIS: Attagene CIS-FACTORIAL HepG2 Assay for human Octamer-Binding Transcription Factor (Oct) (AID 2282993); conditions: HepG2 Attagene cis-factorial Oct reporter, mRNA; actives raise or lower the signal
# Outline: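 HepG2 cells transiently transfected with cis-element-driven reporter transcription units (endogenous TF activity); 24 h compound exposure. Reporter mRNA quantified by RT-PCR, 6-FAM labelling, HpaI digestion and capillary electrophoresis; bidirectional fit versus DMSO baseline.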
# [11] = biological target: Cellular tumor antigen p53 (Homo sapiens) (UniProt P04637); assay: ATG_p53_CIS: Attagene CIS-FACTORIAL HepG2 Assay for human p53 Transcription Factor (AID 2282994); conditions: HepG2 p53 cis-element reporter, Attagene mRNA; actives raise or lower the signal
# Outline: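 Endogenous p53 activity read in transiently transfected HepG2 from a cis-element-driven reporter transcript after 24 h exposure. RNA reverse-transcribed, PCR-amplified, fluorescently labelled and sized by capillary electrophoresis; gain or loss fitted against DMSO baseline.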
# [12] = biological target: Oxysterols receptor LXR-alpha (Homo sapiens) (UniProt Q13133); assay: ATG_LXRa_TRANS: Attagene TRANS-FACTORIAL HepG2 Assay for human Liver X Receptor alpha (LXRa) (AID 2282980; active means hit-call score of the fitted dose curve at least 0.9, where 1 is the maximum); conditions: HepG2 Attagene TRANS reporter, LXRa transactivation
# Outline: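 In this multiplexed TRANS system, compounds act on HepG2 cells carrying GAL4-UAS reporter units and a receptor-GAL4 fusion for 24 h. Induced reporter RNA is amplified, fluorescently labelled and sized by capillary electrophoresis, with DMSO as baseline.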
# [13] = ATG_M_32_TRANS: Attagene TRANS-FACTORIAL HepG2 Assay for M32 Transcription Factor (Internal Marker) (AID 2282984; active means hit-call score of the fitted dose curve at least 0.9, where 1 is the maximum;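 further: transcript level of a background control reporter unit measured by RT-PCR and capillary electrophoresis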); conditions: HepG2 Attagene TRANS M32 internal marker reporter
# Outline: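 After 24 h dosing of transfected HepG2 cells, total RNA was reverse-transcribed, reporter sequences PCR-amplified, 6-FAM labelled by primer extension and HpaI-digested before capillary electrophoresis. Signal increase over DMSO was fitted.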
# [14] = biological target: Nuclear receptor subfamily 4 group A member 2 (Homo sapiens) (UniProt P43354); assay: ATG_NURR1_TRANS: Attagene TRANS-FACTORIAL HepG2 Assay for human Nuclear Receptor Related Protein 1 (NURR1) (AID 2282985; active means hit-call score of the fitted dose curve at least 0.9, where 1 is the maximum); conditions: HepG2 Attagene TRANS reporter, mRNA readout
# Outline: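 Chimeric NR-Gal4 fusion activity measured in HepG2 after 24 h treatment. Reporter transcripts detected by RT-PCR and capillary electrophoresis fluorescence; positive-direction curve fitting against DMSO.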
# [15] = BSK_3C_TissueFactor: BioMAP Diversity Plus: 3C Assay for Tissue Factor Biomarker Activity (AID 2282997); conditions: BioMAP 3C HUVEC, tissue factor biomarker readout; actives raise or lower the signal
# Outline: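 In this endothelial system, HUVEC are treated for 24 h and Tissue Factor is assessed by ELISA, normalised to DMSO.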
# [16] = BSK_3C_uPAR: BioMAP Diversity Plus: 3C Assay for Urokinase-type plasminogen activator receptor (uPAR) Biomarker Activity (AID 2282998); conditions: BioMAP 3C HUVEC, uPAR biomarker ELISA; actives raise or lower the signal
# Outline: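 Primary human umbilical vein endothelial cells, 3C system; surface uPAR measured by ELISA 24 h after dosing. Cytotoxicity via SRB total protein in parallel cultures; bidirectional fit against DMSO.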
# [17] = BSK_3C_VCAM1: BioMAP Diversity Plus: 3C Assay for Vascular cell adhesion molecule 1 (VCAM1) Biomarker Activity (AID 2282999); conditions: BioMAP 3C HUVEC, VCAM1 ELISA, cytokine-stimulated; actives raise or lower the signal
# Outline: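 Vascular primary endothelium (human umbilical vein) was exposed to chemicals and assayed 24 h later. VCAM-1 levels came from ELISA, with DMSO serving as baseline for bidirectional fitting.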
# [18] = BSK_4H_Eotaxin3: BioMAP Diversity Plus: 4H Assay for Eotaxin 3 Biomarker Activity (AID 2283000); conditions: primary human endothelial cells (HUVEC); actives raise or lower the signal;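 further: CCL26 protein level quantified by ELISA in parallel with SRB cytotoxicity check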
# Outline: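 ELISA quantitation of CCL26 (Eotaxin-3) protein from chemically dosed human vascular endothelial cells at 24 h; increases and decreases both scored relative to DMSO-treated baseline.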
# Chain of Nuclear receptor subfamily 4 group A member 2 (Homo sapiens) (P43354 whole entry, looked up, the tested form may be a part): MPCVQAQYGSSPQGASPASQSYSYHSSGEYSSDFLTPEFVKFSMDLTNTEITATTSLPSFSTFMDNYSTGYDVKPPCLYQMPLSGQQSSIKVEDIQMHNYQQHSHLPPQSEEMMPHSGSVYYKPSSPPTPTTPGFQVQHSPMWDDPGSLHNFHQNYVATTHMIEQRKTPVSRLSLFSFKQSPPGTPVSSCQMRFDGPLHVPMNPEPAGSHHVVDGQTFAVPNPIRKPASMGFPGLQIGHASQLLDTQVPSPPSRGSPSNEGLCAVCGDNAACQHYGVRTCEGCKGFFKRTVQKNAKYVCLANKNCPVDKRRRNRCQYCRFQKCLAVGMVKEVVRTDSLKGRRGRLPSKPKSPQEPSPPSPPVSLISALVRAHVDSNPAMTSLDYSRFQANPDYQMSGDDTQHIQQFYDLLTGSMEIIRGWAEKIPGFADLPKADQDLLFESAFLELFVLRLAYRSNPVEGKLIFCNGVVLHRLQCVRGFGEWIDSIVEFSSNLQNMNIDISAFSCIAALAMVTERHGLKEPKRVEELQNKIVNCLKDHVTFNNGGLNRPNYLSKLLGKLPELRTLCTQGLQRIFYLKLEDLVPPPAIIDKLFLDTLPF
# Chain of Transcriptional activator Myb (Homo sapiens) (P10242 whole entry, looked up): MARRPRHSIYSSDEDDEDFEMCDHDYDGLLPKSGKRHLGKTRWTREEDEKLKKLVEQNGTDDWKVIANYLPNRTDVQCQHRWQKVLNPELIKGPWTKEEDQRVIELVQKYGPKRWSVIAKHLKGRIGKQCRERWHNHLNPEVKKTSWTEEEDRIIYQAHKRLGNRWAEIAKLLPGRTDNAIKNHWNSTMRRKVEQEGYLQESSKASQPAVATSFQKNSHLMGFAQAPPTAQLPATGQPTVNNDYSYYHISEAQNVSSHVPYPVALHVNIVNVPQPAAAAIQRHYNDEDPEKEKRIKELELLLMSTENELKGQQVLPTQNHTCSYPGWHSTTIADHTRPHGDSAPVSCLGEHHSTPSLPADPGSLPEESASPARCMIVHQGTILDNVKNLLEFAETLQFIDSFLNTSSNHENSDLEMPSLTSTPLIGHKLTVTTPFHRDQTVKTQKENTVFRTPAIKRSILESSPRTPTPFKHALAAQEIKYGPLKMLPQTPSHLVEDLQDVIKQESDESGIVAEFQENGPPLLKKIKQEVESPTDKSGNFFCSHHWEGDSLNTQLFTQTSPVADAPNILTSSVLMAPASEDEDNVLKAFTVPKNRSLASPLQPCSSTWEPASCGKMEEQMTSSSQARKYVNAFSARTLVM
# Chain of Myc proto-oncogene protein (Homo sapiens) (P01106 whole entry, looked up): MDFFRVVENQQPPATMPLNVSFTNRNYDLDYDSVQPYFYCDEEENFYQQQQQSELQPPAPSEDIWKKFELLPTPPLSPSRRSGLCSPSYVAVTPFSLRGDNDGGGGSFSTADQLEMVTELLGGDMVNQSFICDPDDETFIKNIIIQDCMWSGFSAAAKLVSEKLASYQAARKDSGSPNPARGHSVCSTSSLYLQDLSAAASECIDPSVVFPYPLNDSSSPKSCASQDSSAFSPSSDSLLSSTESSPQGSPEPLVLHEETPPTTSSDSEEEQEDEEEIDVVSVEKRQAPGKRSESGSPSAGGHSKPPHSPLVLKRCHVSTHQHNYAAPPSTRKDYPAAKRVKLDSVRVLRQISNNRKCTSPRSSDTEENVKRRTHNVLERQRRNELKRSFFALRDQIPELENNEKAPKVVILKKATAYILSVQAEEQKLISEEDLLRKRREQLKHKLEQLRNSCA
# Chain of Oxysterols receptor LXR-beta (Homo sapiens) (P55055 whole entry, looked up, the tested form may be a part): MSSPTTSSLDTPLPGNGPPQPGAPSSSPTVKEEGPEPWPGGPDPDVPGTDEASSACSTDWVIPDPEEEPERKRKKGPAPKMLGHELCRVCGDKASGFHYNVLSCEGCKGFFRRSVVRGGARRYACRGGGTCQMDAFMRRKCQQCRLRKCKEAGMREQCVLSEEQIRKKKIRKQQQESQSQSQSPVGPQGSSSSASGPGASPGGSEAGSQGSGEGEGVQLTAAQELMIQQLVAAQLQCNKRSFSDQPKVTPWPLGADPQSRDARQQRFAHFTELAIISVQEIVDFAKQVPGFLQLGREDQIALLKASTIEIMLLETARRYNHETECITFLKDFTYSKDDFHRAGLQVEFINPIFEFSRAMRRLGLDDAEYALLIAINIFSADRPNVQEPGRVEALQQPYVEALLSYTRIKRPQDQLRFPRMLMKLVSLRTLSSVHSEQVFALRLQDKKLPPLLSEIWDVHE
# Chain of Cellular tumor antigen p53 (Homo sapiens) (P04637 whole entry, looked up): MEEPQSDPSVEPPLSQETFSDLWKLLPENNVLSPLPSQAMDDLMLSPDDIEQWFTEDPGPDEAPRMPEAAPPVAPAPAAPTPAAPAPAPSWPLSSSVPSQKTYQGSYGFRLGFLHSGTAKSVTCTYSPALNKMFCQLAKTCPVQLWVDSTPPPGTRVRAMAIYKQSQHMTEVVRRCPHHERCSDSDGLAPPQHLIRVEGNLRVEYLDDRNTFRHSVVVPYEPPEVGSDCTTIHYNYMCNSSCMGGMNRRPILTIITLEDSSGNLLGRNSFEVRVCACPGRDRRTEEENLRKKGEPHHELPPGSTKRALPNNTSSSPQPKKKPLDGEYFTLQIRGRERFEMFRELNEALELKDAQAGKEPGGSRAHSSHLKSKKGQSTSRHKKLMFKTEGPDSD
# Chain of Nuclear respiratory factor 1 (Homo sapiens) (Q16656 whole entry, looked up): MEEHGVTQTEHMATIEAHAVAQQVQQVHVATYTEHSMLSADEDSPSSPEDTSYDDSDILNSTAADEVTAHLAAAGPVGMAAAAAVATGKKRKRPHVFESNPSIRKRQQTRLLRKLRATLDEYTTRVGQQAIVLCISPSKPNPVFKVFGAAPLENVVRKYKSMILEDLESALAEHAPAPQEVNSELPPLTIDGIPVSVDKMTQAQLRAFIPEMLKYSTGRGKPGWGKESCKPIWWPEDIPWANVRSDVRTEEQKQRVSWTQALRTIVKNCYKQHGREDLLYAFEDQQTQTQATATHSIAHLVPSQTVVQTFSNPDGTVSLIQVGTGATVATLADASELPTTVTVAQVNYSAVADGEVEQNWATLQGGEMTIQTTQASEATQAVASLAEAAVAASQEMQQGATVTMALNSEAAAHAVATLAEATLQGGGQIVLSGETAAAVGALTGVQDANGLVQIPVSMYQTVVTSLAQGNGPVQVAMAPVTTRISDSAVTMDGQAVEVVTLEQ
# Chain of Hepatocyte nuclear factor 4-alpha (Homo sapiens) (P41235 whole entry, looked up, the tested form may be a part): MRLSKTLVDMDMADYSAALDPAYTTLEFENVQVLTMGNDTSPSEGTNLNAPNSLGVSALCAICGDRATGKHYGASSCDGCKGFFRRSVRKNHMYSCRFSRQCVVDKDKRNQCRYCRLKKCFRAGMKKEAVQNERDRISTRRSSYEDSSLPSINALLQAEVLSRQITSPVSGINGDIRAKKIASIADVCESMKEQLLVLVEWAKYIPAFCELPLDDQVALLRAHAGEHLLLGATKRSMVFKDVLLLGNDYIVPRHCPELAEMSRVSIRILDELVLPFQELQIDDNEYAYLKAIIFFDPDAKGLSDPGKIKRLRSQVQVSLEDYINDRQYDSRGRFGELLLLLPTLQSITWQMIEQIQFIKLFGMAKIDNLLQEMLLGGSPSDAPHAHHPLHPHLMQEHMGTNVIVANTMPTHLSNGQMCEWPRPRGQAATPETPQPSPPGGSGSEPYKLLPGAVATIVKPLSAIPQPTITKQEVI
# Chain of Oxysterols receptor LXR-alpha (Homo sapiens) (Q13133 whole entry, looked up, the tested form may be a part): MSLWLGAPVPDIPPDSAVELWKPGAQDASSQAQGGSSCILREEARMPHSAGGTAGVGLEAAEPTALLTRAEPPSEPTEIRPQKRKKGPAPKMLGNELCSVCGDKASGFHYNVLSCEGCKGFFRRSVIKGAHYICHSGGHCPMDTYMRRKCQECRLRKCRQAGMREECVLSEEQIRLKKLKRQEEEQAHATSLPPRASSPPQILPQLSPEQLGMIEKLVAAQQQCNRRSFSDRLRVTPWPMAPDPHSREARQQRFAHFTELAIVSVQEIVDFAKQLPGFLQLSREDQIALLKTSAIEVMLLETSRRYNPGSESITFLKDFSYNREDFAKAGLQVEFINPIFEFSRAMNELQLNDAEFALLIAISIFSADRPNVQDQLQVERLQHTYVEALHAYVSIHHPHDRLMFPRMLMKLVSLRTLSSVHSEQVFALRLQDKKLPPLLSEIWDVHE
compound,measurement,setting,value
O=C(O)c1snc(Cl)c1Cl,outcome,[1],inactive
same,outcome,[2],inactive
same,outcome,[3],inactive
same,outcome,[4],inactive
same,outcome,[5],inactive
same,outcome,[6],inactive
same,outcome,[7],inactive
same,AC50,[8],100 µM (active)
same,AC50,[9],27.4 µM (active)
same,AC50,[10],155 µM (active)
same,outcome,[11],inactive
CCN(CC)CCOC(=O)c1ccc(N)cc1,outcome,[12],inactive
same,outcome,[13],inactive
same,outcome,[4],inactive
same,outcome,[5],inactive
same,outcome,[6],inactive
same,outcome,[7],inactive
same,outcome,[8],inactive
same,outcome,[9],inactive
same,outcome,[10],inactive
same,outcome,[11],inactive
CCCCNC(=O)NS(=O)(=O)c1ccc(N)cc1,outcome,[1],inactive
same,outcome,[2],inactive
same,outcome,[3],inactive
same,outcome,[4],inactive
same,outcome,[5],inactive
same,outcome,[6],inactive
same,outcome,[7],inactive
same,outcome,[8],inactive
same,outcome,[9],inactive
same,outcome,[10],inactive
same,outcome,[11],inactive
c1ccc(CCCc2ccccn2)cc1,outcome,[1],inactive
same,outcome,[2],inactive
same,outcome,[3],inactive
same,outcome,[14],inactive
same,outcome,[4],inactive
same,outcome,[5],inactive
same,outcome,[7],inactive
same,outcome,[8],inactive
same,outcome,[9],inactive
same,outcome,[10],inactive
same,outcome,[11],inactive
CC1CC(OC(=O)c2ccccc2O)CC(C)(C)C1 (stereo unspecified),outcome,[1],inactive
same,outcome,[13],inactive
same,outcome,[5],inactive
same,outcome,[6],inactive
same,outcome,[7],inactive
same,outcome,[8],inactive
same,outcome,[9],inactive
same,outcome,[10],inactive
same,outcome,[11],inactive
c1cc(C(c2ccc(OCC3CO3)cc2)c2ccc(OCC3CO3)cc2)ccc1OCC1CO1 (stereo unspecified),outcome,[1],inactive
same,outcome,[2],inactive
same,outcome,[3],inactive
same,outcome,[14],inactive
same,outcome,[4],inactive
same,AC50,[5],24 µM (active)
same,AC50,[6],10.1 µM (active)
same,outcome,[7],inactive
same,AC50,[8],100 µM (active)
same,outcome,[9],inactive
same,AC50,[10],24.8 µM (active)
same,AC50,[11],11.8 µM (active)
O=C(O)CCCCCCCC(=O)O,outcome,[1],inactive
same,outcome,[2],inactive
same,outcome,[3],inactive
same,outcome,[13],inactive
same,outcome,[5],inactive
same,outcome,[6],inactive
same,outcome,[7],inactive
same,outcome,[8],inactive
same,outcome,[9],inactive
same,outcome,[10],inactive
same,outcome,[11],inactive
CC(C)OP(=O)(CP(=O)(OC(C)C)OC(C)C)OC(C)C,outcome,[1],inactive
same,outcome,[3],inactive
same,outcome,[13],inactive
same,outcome,[14],inactive
same,outcome,[4],inactive
same,outcome,[5],inactive
same,outcome,[6],inactive
same,outcome,[7],inactive
same,outcome,[8],inactive
same,outcome,[9],inactive
same,outcome,[10],inactive
same,outcome,[11],inactive
O=C1O[C@@H]2[C@@H](O)[C@H](O)O[C@@H]2[C@H]1O,outcome,[1],inactive
same,outcome,[2],inactive
same,outcome,[3],inactive
same,outcome,[5],inactive
same,outcome,[6],inactive
same,outcome,[7],inactive
same,outcome,[8],inactive
same,outcome,[9],inactive
same,outcome,[10],inactive
same,outcome,[11],inactive
CCCCCCCCCCCCCCCCCC(=O)OCC(CC)CCCC (stereo unspecified),outcome,[1],inactive
same,outcome,[2],inactive
same,outcome,[3],inactive
same,outcome,[13],inactive
same,outcome,[5],inactive
same,outcome,[6],inactive
same,outcome,[7],inactive
same,outcome,[8],inactive
same,outcome,[9],inactive
same,outcome,[10],inactive
same,outcome,[11],inactive
same,outcome,[15],inactive
same,outcome,[16],inactive
same,outcome,[17],inactive
same,outcome,[18],inactive
Clc1sc(Cl)c(Cl)c1Cl,outcome,[3],inactive
same,outcome,[13],inactive
same,outcome,[4],inactive
same,outcome,[5],inactive
same,outcome,[6],inactive
same,outcome,[7],inactive
same,outcome,[9],inactive
same,outcome,[10],inactive
O=C(Cl)c1cccc(C(=O)Cl)c1,outcome,[2],inactive
same,outcome,[3],inactive
same,outcome,[14],inactive
same,outcome,[4],inactive
same,outcome,[5],inactive
same,outcome,[6],inactive
same,outcome,[7],inactive
same,outcome,[9],inactive
same,outcome,[10],inactive
same,outcome,[11],inactive
O=C1CCc2ccccc2O1,outcome,[2],inactive
same,outcome,[3],inactive
same,outcome,[14],inactive
same,outcome,[4],inactive
same,outcome,[5],inactive
same,outcome,[6],inactive
same,outcome,[7],inactive
same,outcome,[9],inactive
same,outcome,[10],inactive
same,outcome,[11],inactive
O=c1[nH]c(=O)n([C@H]2CCCO2)cc1F,outcome,[2],inactive
same,outcome,[3],inactive
same,outcome,[14],inactive
same,outcome,[4],inactive
same,outcome,[5],inactive
same,outcome,[6],inactive
same,outcome,[7],inactive
same,outcome,[8],inactive
same,outcome,[9],inactive
same,outcome,[10],inactive
same,outcome,[11],inactive
CN(C)C(=N)N=C(N)N,outcome,[3],inactive
same,outcome,[13],inactive
same,outcome,[4],inactive
same,outcome,[5],inactive
same,outcome,[6],inactive
same,outcome,[7],inactive
same,outcome,[8],inactive
same,outcome,[9],inactive
same,outcome,[10],inactive
same,outcome,[11],inactive

# Reference: PubChem BioAssay (EPA / NIEHS)
